From PubChem BioAssay
The source made the active and inactive calls. Unless noted, no rule for the calls is given here.

Assays:
[1] = compounds binding Alexa647 anti-His antibody – biochemical, small-molecule microarray, 635 nm fluorescence, artefact control for SMM control protein annotation, primary screen (AID 1128); conditions: higher = more signal;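 also: score merges feature fluorescence with signal-to-noise for each printed compound spot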
[2] = system: Human papillomavirus type 1a E7 protein (residues 1-88); test: HPV1a E7 small-molecule binders, primary screen, biochemical, small-molecule microarray, residues 1-88, 635 nm (AID 1129); conditions: small-molecule microarray binding, fluorescence 635 nm; higher = more signal
[3] = target: Focal adhesion kinase 1 (Homo sapiens) (UniProt Q05397); test: PTK2 protein binding on printed compound slides – biochemical, small-molecule microarray, 635/667 nm fluorescence, BSA, DTT, primary screen (AID 1130); conditions: 635 nm fluorescence, higher = more signal;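 also: composite of spot emission at 667 nm and signal to noise over triplicate slides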
[4] = system: Fibrinogen (Alexa647-labelled); test: Alexa647-fibrinogen binding to printed small molecules – biochemical, small-molecule microarray, 635/667 nm fluorescence, artefact control for SMM control-protein annotation, profiling panel (AID 1131); conditions: fibrinogen-A647 binding fluorescence, higher = more signal;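 also: z-score merges 667 nm fluorescence with per-spot signal-to-noise over triplicate slides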
[5] = target: Follistatin (Homo sapiens) (UniProt P19883); test: FST protein binding to printed compounds – biochemical, small-molecule microarray, 635/667 nm fluorescence, primary screen (AID 1132); conditions: 635 nm fluorescence, higher = more signal
[6] = target: Fibroblast growth factor 2 (Homo sapiens) (UniProt P09038); test: basic fibroblast growth factor binding to printed compounds – biochemical, small-molecule microarray, 635/667 nm fluorescence, primary screen (AID 1133); conditions: FGF2, fluorescence 635/667, higher = more signal
[7] = JC-1 mitochondrial potential readout, lung cancer cells – cell-based, A549, JC-1 fluorescence, basal, 24 h, 100 nL, profiling panel (AID 1138); conditions: higher = more signal;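 also: A549 lung adenocarcinoma cells under basal conditions with no added stimulus; test concentration not given here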
[8] = system: Lefty1; test: Lefty1 protein binding to printed compounds – biochemical, small-molecule microarray, 635/667 nm fluorescence, primary screen (AID 1139); conditions: fluorescence 635/667, higher = more signal
[9] = system: wheat germ agglutinin (Triticum aestivum), Alexa647-labelled; test: Alexa647-WGA lectin binding to printed small molecules – biochemical, small-molecule microarray, 635/667 nm fluorescence, artefact control for SMM control-protein annotation, profiling panel (AID 1140); conditions: WGA-A647 binding, 635 nm fluorescence, higher = more signal;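 also: score merges 667 nm feature emission with signal to noise over triplicate slides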
[10] = target: Luciferin 4-monooxygenase (Photinus pyralis) (UniProt P08659); test: inhibition of purified Photinus pyralis luciferase – biochemical, luminescence, purified enzyme, 2006 set, primary screen (AID 1141); conditions: purified firefly luciferase, SteadyGlo luminescence, 30 min; higher = more signal, called active from +8 up or from −8 down;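 also: cell-free assay with purified firefly luciferase at 100 ng per well in PBS; test concentration not given here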
[11] = system: Wnt5a (protein binding on small-molecule microarray); test: small molecules binding Wnt5a protein – biophysical, small-molecule microarray, 635/667 nm fluorescence, primary screen (AID 1142); conditions: 635 nm fluorescence, higher = more signal;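 also: fluorescence read at 667 nm with signal to noise per printed feature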
[12] = ATP-based viability of Huh7 replicon cells – cell-based, CellTiter-Glo luminescence, basal, 48 h, cytotoxicity control for HCV replication inhibitor project, primary screen (AID 1143); conditions: higher = more signal, called active from +8 up or from −8 down;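 also: Huh7 hepatoma cells carrying a hepatitis C replication reporter with no stimulus; test concentration not given here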
[13] = Pseudomonas biofilm growth suppression – PAO1 strain, BacTiter-Glo luminescence, LB-PBS, primary screen (AID 1144); conditions: P. aeruginosa PAO1 biofilm, 12 h, higher = more signal
[14] = basal CRE-LacZ reporter activity in PC12 – cell-based, unstimulated, primary screen (AID 1145); conditions: no forskolin, luminescence, 4.5 h, higher = more signal, called active from +8 up or from −8 down
[15] = forskolin-driven CRE-LacZ activity in PC12 – cell-based, CRE-LacZ reporter, forskolin-stimulated, primary screen (AID 1146); conditions: luminescence, 4.5 h, higher = more signal, called active from +8 up or from −8 down;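 also: PC12 cells with 6xCRE LacZ reporter stimulated by forskolin 10 µM; beta-galactosidase reporter signal reflecting CREB driven transcription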
[16] = target: Streptavidin (Streptomyces avidinii) (UniProt P22629); test: compounds binding control protein streptavidin – biophysical, small-molecule microarray, 635/667 nm fluorescence, artefact control for SMM compound annotation, primary screen (AID 1147); conditions: higher = more signal;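 also: signal reflects streptavidin binding to arrayed compounds as a control protein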
[17] = probe aInhba binding on compound microarray – biochemical, small-molecule microarray, 635/667 nm fluorescence, primary screen (AID 1148); conditions: higher = more signal;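 also: score merges 667nm spot fluorescence with signal-to-noise for antibody binding to printed compounds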
[18] = target: Torsin-1A (Homo sapiens) (UniProt O14656); test: TOR1A wild-type binding on microarray – cell lysate, small-molecule microarray, lysate, 635/667 nm, primary screen (AID 1149); conditions: COS7 hTOR1A-WT lysate, 635 nm fluorescence, higher = more signal
[19] = target: Torsin-1A (Homo sapiens) (UniProt O14656); test: torsin A mutant lysate binding on microarrays – cell lysate, small-molecule microarray, COS7 lysate, 635/667 nm fluorescence, primary screen (AID 1150); conditions: COS7 hTOR1A mutant lysate, 635 nm fluorescence, higher = more signal;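 also: score pools 667 nm emission and signal to noise measuring lysate protein binding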
[20] = system: Sonic hedgehog protein (Shh); test: Sonic hedgehog microarray binding compounds – biochemical, small-molecule microarray, 635/667 nm fluorescence, primary screen (AID 1151); conditions: 635 nm fluorescence, higher = more signal;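 also: Shh protein binding to compounds spotted on small-molecule microarray slides; score combines spot fluorescence intensity with signal-to-noise across triplicate slides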

Chain of Focal adhesion kinase 1 (Homo sapiens) (Q05397 whole entry, looked up): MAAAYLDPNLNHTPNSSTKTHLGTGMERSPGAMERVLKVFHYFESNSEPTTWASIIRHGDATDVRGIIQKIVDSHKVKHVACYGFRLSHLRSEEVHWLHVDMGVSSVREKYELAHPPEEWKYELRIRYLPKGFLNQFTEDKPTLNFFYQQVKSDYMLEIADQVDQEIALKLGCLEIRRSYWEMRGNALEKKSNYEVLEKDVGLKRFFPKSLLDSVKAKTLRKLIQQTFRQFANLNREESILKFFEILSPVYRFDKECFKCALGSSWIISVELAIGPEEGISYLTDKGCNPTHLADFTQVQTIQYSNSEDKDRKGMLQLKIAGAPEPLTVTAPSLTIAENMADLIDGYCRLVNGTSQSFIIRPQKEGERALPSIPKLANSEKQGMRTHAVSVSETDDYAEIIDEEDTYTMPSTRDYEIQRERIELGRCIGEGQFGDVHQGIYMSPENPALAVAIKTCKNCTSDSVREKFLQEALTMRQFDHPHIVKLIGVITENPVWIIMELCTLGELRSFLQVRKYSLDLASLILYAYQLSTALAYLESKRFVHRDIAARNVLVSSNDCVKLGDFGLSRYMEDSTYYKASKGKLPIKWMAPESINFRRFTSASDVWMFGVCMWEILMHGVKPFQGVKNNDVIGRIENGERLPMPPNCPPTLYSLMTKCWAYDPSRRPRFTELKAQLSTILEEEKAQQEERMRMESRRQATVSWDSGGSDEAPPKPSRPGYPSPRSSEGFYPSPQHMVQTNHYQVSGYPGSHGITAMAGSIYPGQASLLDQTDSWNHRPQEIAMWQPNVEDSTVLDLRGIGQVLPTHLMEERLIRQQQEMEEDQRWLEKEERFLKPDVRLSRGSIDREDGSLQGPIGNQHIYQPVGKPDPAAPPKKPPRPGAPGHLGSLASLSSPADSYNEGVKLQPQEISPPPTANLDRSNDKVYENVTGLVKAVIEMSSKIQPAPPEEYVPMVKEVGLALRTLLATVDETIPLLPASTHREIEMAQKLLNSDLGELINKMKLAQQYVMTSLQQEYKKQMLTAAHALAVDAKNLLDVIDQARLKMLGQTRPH
Chain of Torsin-1A (Homo sapiens) (O14656 whole entry, looked up): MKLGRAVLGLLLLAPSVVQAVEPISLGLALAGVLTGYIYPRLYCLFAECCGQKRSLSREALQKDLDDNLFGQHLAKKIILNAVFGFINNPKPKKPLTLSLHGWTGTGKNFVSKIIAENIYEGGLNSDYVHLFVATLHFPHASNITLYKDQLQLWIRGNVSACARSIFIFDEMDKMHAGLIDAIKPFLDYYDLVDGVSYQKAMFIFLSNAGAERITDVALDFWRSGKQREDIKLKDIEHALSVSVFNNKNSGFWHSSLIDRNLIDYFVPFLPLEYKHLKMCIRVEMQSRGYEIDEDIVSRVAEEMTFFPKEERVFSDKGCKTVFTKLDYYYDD
Chain of Fibroblast growth factor 2 (Homo sapiens) (P09038 whole entry, looked up): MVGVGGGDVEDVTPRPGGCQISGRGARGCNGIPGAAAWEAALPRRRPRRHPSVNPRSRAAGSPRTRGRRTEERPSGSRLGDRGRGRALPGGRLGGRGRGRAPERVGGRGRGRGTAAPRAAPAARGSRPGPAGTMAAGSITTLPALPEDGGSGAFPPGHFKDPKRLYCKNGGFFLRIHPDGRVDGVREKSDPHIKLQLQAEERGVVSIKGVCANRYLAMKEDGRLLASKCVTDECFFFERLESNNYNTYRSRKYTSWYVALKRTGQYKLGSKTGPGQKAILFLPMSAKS
Chain of Streptavidin (Streptomyces avidinii) (P22629 whole entry, looked up): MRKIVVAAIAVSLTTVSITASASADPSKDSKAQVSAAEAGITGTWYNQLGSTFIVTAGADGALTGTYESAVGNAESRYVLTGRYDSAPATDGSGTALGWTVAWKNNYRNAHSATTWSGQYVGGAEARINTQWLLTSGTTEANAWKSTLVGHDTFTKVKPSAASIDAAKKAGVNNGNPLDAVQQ
Chain of Follistatin (Homo sapiens) (P19883 whole entry, looked up): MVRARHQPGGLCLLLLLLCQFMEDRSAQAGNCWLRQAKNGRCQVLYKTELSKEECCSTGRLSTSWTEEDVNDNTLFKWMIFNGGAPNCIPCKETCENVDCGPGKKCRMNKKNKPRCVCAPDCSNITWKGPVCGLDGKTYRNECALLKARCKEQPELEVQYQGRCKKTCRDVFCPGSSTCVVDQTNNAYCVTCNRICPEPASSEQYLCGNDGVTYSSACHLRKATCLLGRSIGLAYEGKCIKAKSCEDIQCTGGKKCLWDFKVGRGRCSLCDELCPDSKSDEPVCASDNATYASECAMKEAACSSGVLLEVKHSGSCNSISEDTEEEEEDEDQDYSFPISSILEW
Chain of Luciferin 4-monooxygenase (Photinus pyralis) (P08659 whole entry, looked up): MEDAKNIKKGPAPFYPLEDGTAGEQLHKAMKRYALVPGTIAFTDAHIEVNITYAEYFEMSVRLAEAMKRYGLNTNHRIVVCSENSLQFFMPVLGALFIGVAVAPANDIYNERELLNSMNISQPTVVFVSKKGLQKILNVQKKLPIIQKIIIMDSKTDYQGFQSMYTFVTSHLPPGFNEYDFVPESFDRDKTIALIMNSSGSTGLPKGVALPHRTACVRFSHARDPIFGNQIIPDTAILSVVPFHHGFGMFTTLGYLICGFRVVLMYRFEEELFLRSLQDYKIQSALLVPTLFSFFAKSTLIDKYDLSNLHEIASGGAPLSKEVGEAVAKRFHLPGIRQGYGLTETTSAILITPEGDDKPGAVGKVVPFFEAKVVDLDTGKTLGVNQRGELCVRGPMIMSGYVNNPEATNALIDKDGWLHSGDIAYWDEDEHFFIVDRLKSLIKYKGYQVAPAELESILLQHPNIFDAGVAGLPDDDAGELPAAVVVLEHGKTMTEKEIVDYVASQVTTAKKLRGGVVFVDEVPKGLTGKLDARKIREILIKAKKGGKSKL

SMILES | composite z-score [1] | composite z-score [2] | composite z-score [3] | composite z-score [4] | composite z-score [5] | composite z-score [6] | z-score [7] | composite z-score [8] | composite z-score [9] | z-score [10] | composite z-score [11] | z-score [12] | z-score [13] | z-score [14] | z-score [15] | composite z-score [16] | composite z-score [17] | composite z-score [18] | composite z-score [19] | composite z-score [20]
O=C1O[C@@H](c2ccccc2)[C@@H](c2ccccc2)N2[C@@H](c3ccc(OCCO)cc3)[C@]3(C(=O)Nc4ccc(C#CC5=CCCCC5)cc43)[C@@H](C(=O)NC[C@H](O)c3ccccc3)[C@H]12 | 2.25 | 1.21 | 0.234 | 0.829 | 1.42 | 1.38 | -1.48 | 1.25 | 0.254 | -0.773 (inactive) | 0.771 | -3.51 (inactive) | -0.209 (inactive) | -0.329 (inactive) | -0.239 (inactive) | 1.5 | 0.853 | 0.411 | 1.01 | 1.38
C=CC[C@]1(C(=O)N2CCOCC2)COC(c2ccc(OCCCO)cc2)=N1 | 2.4 | 1.3 | 0.555 | 0.837 | 1.33 | 0.386 | -0.772 | 0.768 | 0.959 | 0.566 (inactive) | 0.0993 | -2.76 (inactive) | -0.974 (inactive) | 2.01 (inactive) | -0.778 (inactive) | 1.76 | 0.166 | 1.74 | 2.16 | 0.935
CC(C)C(CO)N1C(=O)[C@@H]2C3C(=O)OCCC/C=C\[C@H]3OC23C=CCN(Cn2nnc4ccccc42)C(=O)[C@@H]13 (stereo not given in full) | 2.67 | -0.233 | -0.0444 | -1.18 | -0.0048 | -1.08 | -0.477 | -0.0488 | -0.422 | -0.0817 (inactive) | -0.665 | -0.252 (inactive) | 0.0208 (inactive) | -1.44 (inactive) | -0.0111 (inactive) | -1.23 | -0.128 | -1.7 | -1.07 | 0.0683
COC(=O)c1c(CC[C@@H](CO)NC(=O)N2CCC[C@H]2Cn2cc(C3(O)CCCCC3)nn2)oc(C(C)=O)c1C(=O)OC | 0.794 | 0.759 | -0.0763 | 0.888 | 0.745 | 1.59 | -0.403 | 1.39 | -0.0239 | 0.97 (inactive) | -0.0505 | -0.257 (inactive) | -0.156 (inactive) | 0.498 (inactive) | 0.306 (inactive) | 0.429 | -0.0448 | 0.666 | 0.895 | 1.44
O=C1N(Cc2ccccc2)c2ccccc2C[C@]12N=C(c1ccc(OCCCO)cc1)O[C@@H]2c1ccccc1 | 1.1 | 1.03 | 1.7 | 0.529 | 1.1 | 1.36 | -0.911 | 0.492 | 0.186 | -1.74 (inactive) | 0.0361 | -4.72 (inactive) | -0.126 (inactive) | 1.75 (inactive) | -1.08 (inactive) | 0.0469 | -0.0221 | -0.569 | 0.812 | 0.837
CC1CC/C=C\[C@H]2OC34C=CCN(c5ccc6ccccc6c5)C(=O)[C@H]3N(CCCO)C(=O)[C@@H]4C2C(=O)O1 (stereo not given in full) | 1.08 | -0.453 | -0.633 | -0.794 | -0.82 | -1.86 | -0.148 | -1.12 | -0.985 | -0.212 (inactive) | -1.1 | 0.0518 (inactive) | 1.57 (inactive) | 0.191 (inactive) | 0.234 (inactive) | -1.1 | -0.293 | -2.88 | -1.47 | -0.749
C=C(/C(=C/C[C@H](OC(C)=O)c1ccc(CO)o1)c1cnc2ccccc2c1)C(C)C | 1.07 | 1.16 | 0.38 | 0.988 | 1.39 | 1.41 | -0.874 | 1.55 | 1.33 | -1.41 (inactive) | 0.473 | 0.27 (inactive) | -1.31 (inactive) | -0.671 (inactive) | 0.647 (inactive) | 1.44 | 0.0528 | 1.27 | 0.269 | 1.65
CCOC(=O)C[C@H]1[C@H](OC(=O)c2ccc(C(=O)c3ccccc3)cc2)[C@@H](NC(=O)c2ccc3ccccc3n2)c2cc(OCCCO)ccc2N1C(=O)Cc1ccc(OC)cc1 | -0.249 | 0.656 | 0.0555 | 0.692 | 0.259 | 0.52 | -0.44 | 0.208 | 0.207 | 0.541 (inactive) | -0.126 | -0.124 (inactive) | 0.458 (inactive) | -0.215 (inactive) | -0.357 (inactive) | 0.982 | -0.0521 | -0.077 | 0.292 | -0.381
CCCC[C@@H]1C[C@H]1[C@@H](NC(=O)c1cccs1)c1ccccc1C(F)(F)F | 1.01 | 1.2 | -0.157 | 0.982 | -0.152 | 0.28 | 0.245 | -0.716 | 0.839 | 1.75 (inactive) | 0.0098 | -1.37 (inactive) | -1.3 (inactive) | 0.587 (inactive) | 1.4 (inactive) | 2.1 | 0.274 | 0.458 | 0.555 | -0.142
C#Cc1cc2ccccc2oc1=O | -0.314 | -0.451 | -0.393 | -1.03 | -2.22 | -1.39 | -1.14 | -1.58 | -1.12 | -2.39 (inactive) | -0.365 | -0.692 (inactive) | 0.534 (inactive) | 0.136 (inactive) | 6.19 (inactive) | -1.47 | -0.149 | 0.173 | -0.539 | -1.45
